# About 13,000 (27%) of roughly 48,000 compounds showed an effect of 50% or more. Some of the results follow.
# Test system: Wolbachia pipientis
# Assay: Anti-Wolbachia Cell-Based Screen
# Format: functional
# Design: scale not given: in the data most compounds retested in dose-response had high values
# Conditions: 5 µM
row,Compound,Percent Effect [%]
1,Cc1ccc(-c2nc(CNCCn3cccn3)cs2)o1,-0.9463
2,Cc1cnccc1-n1nc(C(C)C)nc1CS(C)(=O)=O,-11.94
3,COc1cccc(S(=O)(=O)N2CCN(C)[C@@H]3CS(=O)(=O)C[C@@H]32)c1,0.7716
4,CNc1cc(C(=O)N2CCC3(CC2)Nc2ccccc2NC3=O)ccn1,27.99
5,CC(C)N(C)Cc1cnc2n1CCN(C(=O)Cc1cccs1)C2C.O=C(O)C(F)(F)F (stereo not given),0.7731
6,CN(CCn1ccc2ccccc21)C(=O)CS(C)(=O)=O,-3.366
7,Cc1cc(C[C@@H]2COC[C@H]2NCc2ccccc2C(F)(F)F)on1.O=C(O)CC(O)(CC(=O)O)C(=O)O,-4.697
8,CC(=O)N1CCN(C(=O)Cc2cnc(-c3c(Cl)cccc3Cl)s2)CC1,110.1
9,Cc1ccc(C2CCCN2S(=O)(=O)N(C)Cc2cnn(C)c2)o1 (stereo not given),13.71
10,CCCC(=O)N(C)c1cccc2ncccc12,-4.906
11,CCS(=O)(=O)N1CC(c2nc(-c3ccsc3)no2)C1,-8.132
12,CCN(Cc1nc(COC)no1)Cc1ccccc1OCC(=O)O,10.36
13,CN(Cc1cccs1)C(=O)c1ccc(N2CCOCC2)c(F)c1,-5.296
14,CC1(C)CC(N(Cc2cccnc2)Cc2cccnc2)CC(C)(C)N1.O=C(O)CC(O)(CC(=O)O)C(=O)O,81.01
15,CN(CCc1ccncc1)c1cnn(C)c(=O)c1Br,103
16,CCCc1cc(NC(=O)c2cccc(N3CCCNC3=O)c2)n[nH]1,11.29
17,Cc1cccc(CN2CCS(=O)(=O)[C@@H]3CCN(S(C)(=O)=O)CC[C@@H]32)n1.O=C(O)C(F)(F)F,-6.526
18,O=C(NCCN1CCCCC1)c1nc(-c2ccc3cc[nH]c3c2)no1,1.073

row,Compound,Percent Effect [%]
1,C[C@H]1CCCCN1CCCNc1nccc(-c2c[nH][nH]c2=O)n1,112
2,COc1cccc2c1OCC(C(=O)N1Cc3ccccc3C1)C2 (stereo not given),-46.74
3,CN1CCN(C(=O)c2ccnc(N3CCOC(C(F)(F)F)C3)c2)CC1 (stereo not given),130.4
4,CCc1nccc(CN2CCC(CNC(=O)[C@H]3CC[C@H](C)CC3)C2)n1 (stereo not given in full),-6.322
5,Cc1nnc(CCNC2CCN(c3ncnc4c(C)csc34)CC2)s1,-2.082
6,CCc1ccc(CN2CCc3[nH]nc(C(=O)N4CCNC(=O)C4)c3C2)o1,-23.7
7,CNC(=O)C1(Cc2cc(C(C)C)no2)CCN(Cc2cccnc2)C1 (stereo not given),113.2
8,CC(C)N(Cc1cccnc1)C(=O)CCSc1ccc(C#N)cc1,-11.64
9,CC(c1ccccn1)N(C)C(=O)CN1CCN(c2ccccn2)CC1 (stereo not given),-2.14
10,c1cnc(NCc2noc3c2CN(c2cnccn2)CC3)nc1,99.25
11,O=C1CC(c2ccc(C(=O)O)cc2)c2ncn(-c3cccnc3)c2N1 (stereo not given),-9.053
12,CS(=O)(=O)N1C[C@H]2CCCN(Cc3nccs3)[C@H]2C1.O=C(O)C(F)(F)F,1.749
13,Cc1ccc(CN(C)C(=O)CN2CCc3ccccc3C2)o1,87.7
14,CCc1cc(NCCNC(C)=O)nc(N2CCOCC2)n1,-17.29
15,Fc1cnc(N2CCO[C@H]3[C@H](OCCN4CCCC4)CC[C@@H]32)nc1.O=C(O)C(F)(F)F,101.9
16,COc1cc(C2(C(=O)NCC(=O)NC3CC3)CC2)ccc1C,9.021
17,CC(C)CCN1CCCC(Cn2cc(CCO)nn2)C1 (stereo not given),-4.048
